sEH activator: activators of human soluble epoxide hydrolase; actives 0.04% (n = 91,000); AID 717; activation, % at 2 µM; purified human sEH enzymatic activity, activator screen; P34913; in the data active = activation above about 37%
Target sequence (P34913 whole entry, looked up): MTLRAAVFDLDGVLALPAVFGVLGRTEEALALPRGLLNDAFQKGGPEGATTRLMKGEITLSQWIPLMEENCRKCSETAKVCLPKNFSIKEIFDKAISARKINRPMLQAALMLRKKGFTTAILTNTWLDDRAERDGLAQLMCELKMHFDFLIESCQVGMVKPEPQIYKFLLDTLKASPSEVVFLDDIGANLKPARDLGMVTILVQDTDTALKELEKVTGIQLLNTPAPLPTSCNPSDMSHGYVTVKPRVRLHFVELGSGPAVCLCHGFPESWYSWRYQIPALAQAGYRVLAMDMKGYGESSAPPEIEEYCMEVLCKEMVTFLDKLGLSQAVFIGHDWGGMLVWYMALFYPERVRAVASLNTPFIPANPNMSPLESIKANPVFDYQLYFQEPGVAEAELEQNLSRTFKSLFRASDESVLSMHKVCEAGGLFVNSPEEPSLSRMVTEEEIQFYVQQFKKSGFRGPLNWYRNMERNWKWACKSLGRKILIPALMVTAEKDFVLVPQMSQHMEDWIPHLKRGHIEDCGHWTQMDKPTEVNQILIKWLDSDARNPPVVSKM
CYP2C19 inh: inhibitors of human CYP2C19. P33261. actives 21% (n = 96,000). CYP2C19 Supersomes, luciferin-H EGE luminescence, 30 min. inhibition, % at 5 µM;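 active = CYP2C19 inhibition above a set limit at 5 µM in the primary screen, cut at about 50% in these data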;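 note: plate controls were negative control wells for no effect and 2.5 mM tranylcypromine positive control for full effect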
sEH inh: inhibitors of human soluble epoxide hydrolase; recombinant human sEH enzymatic activity assay; inhibition, % at 2 µM; actives 0.34% (n = 91,000); in the data active = inhibition above about 80%
CYP2C9 act: increases human cytochrome P450 2C9 activity; recombinant CYP2C9, luciferin-H conversion, luminescence; stronger effect = higher value; factor 1 = untreated enzyme, 0 = blocked; P11712; activation factor at 5 µM; actives 1.4% (n = 96,000); AID 1024;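 active = activation factor of 2 or more for CYP2C9 at a 5 µM dose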;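 note: 0 = sulfaphenazole-blocked wells and 1 = vehicle-only wells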
CYP2C19 activ: activators of human cytochrome P450 2C19; recombinant CYP2C19, luciferin-H EGE luminescence; stronger effect = higher value; 0 = fully inhibited enzyme, 1 = untreated enzyme; activation factor at 5 µM; 96,000 tested, under 10 active;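 active = activation factor of at least 2 at 5 µM in the primary screen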;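 note: 0 = wells with 2.5 mM tranylcypromine and 1 = vehicle-only wells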
CYP2C9 inhib: inhibitors of human CYP2C9; P11712; inhibition, % at 5 µM; actives 20% (n = 96,000); CYP2C9 Supersomes, luciferin-H conversion, luminescence; AID 777;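 active = blocking of liver enzyme CYP2C9 beyond about 50% at 5 µM, limit read from the data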
Numbers without * were called inactive; . = no result shown. Most compounds without a hit are left out; they make up all but 27% or so of the library.

SMILES | sEH activator | CYP2C19 inh | sEH inh | CYP2C9 act | CYP2C19 activ | CYP2C9 inhib
COC(=O)c1cc(NC(=O)Cc2coc3cc(OC)ccc23)cc(C(=O)OC)c1 | 1.3 | 58.0* | -0.1 | 0.1 | 0.4 | 91.7*
O=C(Cc1cccs1)Nc1ccc(NC(=O)c2ccco2)cc1 | 6.7 | 12.9 | -5.7 | 0.3 | 0.9 | 72.3*
O=C(CN1CCN(Cc2ccccc2)CC1)Nc1cccc(C(F)(F)F)c1 | 14.8 | 55.0* | -15.8 | 0.5 | 0.4 | 50.7*
Cc1nnc(SCCCN2C(=O)c3ccccc3C2=O)o1 | 3.4 | 59.5* | -5.6 | 0.7 | 0.4 | 28.1
COc1ccc(CN(Cc2nc3ccccc3c(=O)[nH]2)C(=O)NC2CCCCC2)cc1 | 16.9 | 47.1 | -15.2 | 0.6 | 0.5 | 40.4
Cc1ccc2nc(N3CCN(S(=O)(=O)c4ccc(C)c(Cl)c4)CC3)c(C#N)cc2c1 | -12.2 | 19.5 | 10.6 | 0.6 | 0.8 | 42.0
CCOC(=O)CSc1nc2ccc(NC(C)=O)cc2s1 | -11.2 | 56.7* | 11.7 | 0.3 | 0.4 | 72.4*
CCOC(=O)C1=C(C)N=C(/N=C/N(C)C)SC1c1ccccc1 (stereo not drawn) | . | 70.6* | . | 0.5 | 0.3 | 48.5
Cc1cc(C)c(C#N)c(SCCS(=O)(=O)Cc2ccccc2)n1 | 2.3 | 8.0 | -2.8 | 1.8 | 0.9 | -76.3
COc1ccc(OC)c(CNCCNC(=O)c2ccco2)c1 | 9.2 | 73.1* | -7.8 | 0.9 | 0.3 | 12.7
CCOc1ccc(NC(=O)NCC2CCN(c3ccc(OC)cc3)C2)cc1 (stereo not drawn) | -88.1 | 16.1 | 87.8* | 0.8 | 0.8 | 23.9
Clc1cccc(NCc2nnc(SCc3ccccc3)o2)c1 | -11.5 | 81.9* | 10.8 | 0.2 | 0.2 | 83.4*
CC1CCCCN1C(=O)c1cc(F)c(F)cc1Cl (stereo not drawn) | -6.0 | 41.1 | 6.6 | 1 | 0.6 | 4.9
CN=C1CC(C)(C)CC(=O)/C1=C(/O)CCC(=O)NC | -7.2 | . | 6.5 | . | . | .
Fc1ccc(C2CC(c3ccccc3)n3ncnc3N2)cc1 (stereo not drawn) | 11.8 | 88.0* | -8.9 | 0.8 | 0.1 | 21.5
O=C(Nc1ccccc1)c1cccc(S(=O)(=O)NCc2ccco2)c1 | -22.8 | 51.3* | 22.7 | 0.5 | 0.5 | 50.9*
Cc1sc2ncnc(NCC3(N4CCOCC4)CCCCC3)c2c1C | 4.8 | 30.3 | -1.7 | 0.4 | 0.7 | 60.2*
Cc1ccc(OCC(O)CN2CCN(Cc3ccc4c(c3)OCO4)CC2)c(C)c1 (stereo not drawn) | 5.3 | 24.9 | -4.8 | 0.9 | 0.8 | 12.6
CCCN1CCCc2cc(CN(CCCN3CCOCC3)C(=O)Nc3ccc(OCC)cc3)ccc21 | 1.1 | 9.2 | -3.8 | 0.9 | 0.9 | 8.0
CCn1c2ccccc2c2cc(NS(=O)(=O)c3ccccc3C)ccc21 | 5.6 | 65.8* | -5.5 | 0.2 | 0.3 | 81.2*
O=C(CS(=O)(=O)Cc1ccccc1)N1CCN(Cc2ccc3c(c2)OCO3)CC1 | -3.3 | 21.8 | 5.9 | 0.8 | 0.8 | 23.4
CNC(=O)c1sccc1SCc1ccc(Cl)cc1Cl | -3.3 | 75.4* | 0.5 | 0.6 | 0.2 | 37.9
C=CCOc1ccc(CNc2nn[nH]n2)cc1OC | 3.0 | 81.0* | -1.7 | 0.8 | 0.2 | 17.6
Cc1ccc(CCN2CC(C(=O)NCCCN3CCN(C)CC3)CC2=O)cc1 (stereo not drawn) | 3.1 | 1.1 | -4.4 | 0.9 | 1 | 7.0
COc1ccc(CNC(=O)c2csc(Cc3ccc(Cl)cc3)n2)cc1 | -6.5 | 56.8* | 8.6 | 0.4 | 0.4 | 61.8*
SMILES | sEH activator | CYP2C19 inh | sEH inh | CYP2C9 act | CYP2C19 activ | CYP2C9 inhib
CCOC(=O)CSc1nnc(-c2nnc(SCC(=O)OCC)n2CC)n1CC | 0.2 | -16.3 | -0.8 | 1.1 | 1.2 | -9.7
O=C(CNC(=S)NC(=O)c1ccco1)c1ccccc1 | 5.0 | 5.5 | -5.4 | 1.4 | 0.9 | -35.5
O=C(CN1CCN(c2ncc(C(F)(F)F)cc2Cl)CC1)N1CCN(c2ncc(C(F)(F)F)cc2Cl)CC1 | -1.7 | 61.5* | -1.1 | 0.2 | 0.4 | 82.0*
CCOC(=O)c1ccc(S(=O)(=O)N2CCC(C(=O)O)CC2)cc1 | -8.7 | -0.7 | 10.8 | 0.9 | 1 | 6.7
CCN(CCCNC(=O)CC1Oc2ccc(C)cc2NC1=O)Cc1ccccc1 (stereo not drawn) | . | -3.5 | . | 1 | 1 | -1.2
CN(C)c1oc(-c2ccc(OCc3ccccc3)cc2)nc1C#N | -1.3 | 79.5* | 4.5 | 0.9 | 0.2 | 14.9
Cc1cc2c(=O)n(CC(=O)N3CCN(c4ccccc4)CC3)cnc2s1 | 4.6 | -7.3 | -1.8 | 1.1 | 1.1 | -13.1
COc1cccc(NC(=O)CCN2C(=O)c3ccccc3S2(=O)=O)c1 | -7.4 | 49.8 | 9.2 | 0.8 | 0.5 | 17.9
CC1(C)Cc2[nH]c(=S)c(C#N)cc2CO1 | 8.7 | 4.6 | -8.7 | 0.9 | 1 | 12.1
CCN(c1ccc2c(c1)OCO2)S(=O)(=O)c1cc(Br)cc2c1N(C(C)=O)CC2 | -4.3 | 56.0* | 7.1 | 1.4 | 0.4 | -42.9
O=C(NCc1ccc2c(c1)OCO2)Oc1ccccc1 | . | 73.9* | . | 0.9 | 0.3 | 13.2
O=C(CSc1ccc2c(c1)OCCO2)NCc1ccco1 | . | 54.9* | . | 0.3 | 0.5 | 70.1*
O=C(CSCC(=O)N1CCOCC1)Nc1ccccc1 | -1.5 | 57.1* | 2.6 | 1.1 | 0.4 | -5.3
CC(C)NC(=O)c1ccc(OC2CSC2)cc1 | -14.2 | 7.8 | 13.2 | 1 | 0.9 | 0.4
O=C(NCCn1ccc2ccccc21)c1ccc(S(=O)(=O)N2CCOCC2)cc1 | -4.9 | -9.8 | 8.9 | 0.8 | 1.1 | 22.3
CC(C)(C)c1ccc(S(=O)(=O)N2CCN(CCC#N)CC2)cc1 | . | 50.0* | . | 1.4 | 0.5 | -38.1
COCCN1C(=O)c2ccccc2C(C(=O)N2CCN(c3ccccn3)CC2)C1c1ccc(F)cc1 (stereo not drawn) | -13.8 | . | 13.3 | . | . | .
Cc1ccc(NS(=O)(=O)c2cccc(C(=O)n3ncc(C#N)c3N)c2)c(C)c1 | . | 26.7 | . | 0.5 | 0.7 | 51.4*
Cc1ccc(Sc2c(C(=O)Nc3ccc(F)cc3F)c(C(F)(F)F)nn2C)cc1 | . | 19.1 | . | 0.9 | 0.8 | 8.1
COCCn1c(SCC(=O)NCc2ccco2)nnc1-c1c[nH]c2ccccc12 | 10.1 | 24.5 | -11.2 | 0.7 | 0.8 | 31.2
COc1cc(C2c3c(n[nH]c3C)C(=O)N2c2ccc(Br)cc2)ccc1O (stereo not drawn) | 8.4 | 52.5* | -6.8 | 0.7 | 0.5 | 30.9
Cc1cc(OC(C)C(=O)N/N=C/CC(C)c2ccccc2)ccc1Cl (stereo not drawn) | -4.5 | 73.9* | 7.4 | 0.8 | 0.3 | 24.6
O=C(Cn1c(NCCCO)nc2ccccc21)c1cccc(Br)c1 | 21.7 | 75.7* | -24.3 | 0.2 | 0.2 | 81.7*
CCn1c(SCC(=O)N2CCCc3ccccc32)nc2ccccc2c1=O | -15.4 | 69.4* | 16.6 | 0 | 0.3 | 96.8*
